Assay [1] relates to Human papillomavirus type 1a protein E7 (residues 44-93). The experiment in a line: HPV1a E7 fragment binders on microarrays, primary screen, biochemical, small-molecule microarray, residues 44-93, 635 nm fluorescence (AID 1108).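 Also: E7 fragment applied at 1 µg/mL in TBST for 1 h at 4 C; score combines spot fluorescence with its signal to noise ratio.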 The note with it: small-molecule microarray binding, fluorescence 635 nm; higher = more signal.
Assay [2] can be described thus: modulators of HCV replicon luciferase signal, primary screen, HCV replication inhibitor project, Huh7 cells, luciferase reporter (AID 1109).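 Also: huh7 hepatoma cells harbouring a luciferase neomycin HCV replicon reporter; luciferase luminescence as measure of HCV replicon replication; test concentration not given here.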 The conditions noted are these: 48 h, higher = more signal.
The target of assay [3] is Left-right determination factor 2 (Homo sapiens) (UniProt O00292). The experiment in a line: LEFTY2 binders on small-molecule microarrays, primary screen, biochemical, small-molecule microarray, 635 nm fluorescence scan (AID 1110). The note with it: LEFTY2 binding, higher = more signal.
For assay [4], the target named is Calmodulin-1 (Homo sapiens) (UniProt P0DP23). Put plainly: CALM1 binders on microarrays, EGTA buffer, profiling panel, biochemical, small-molecule microarray, Cy5-labelled CALM1 (AID 1111).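 Also: labelled calmodulin applied in Tris saline Tween buffer holding calcium plus EGTA and DTT.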 The conditions noted are these: Cy5-CALM1 binding fluorescence, higher = more signal.
For assay [5] the target is unchanged. The experiment in a line: calcium-bound CALM1 binders on microarrays, profiling panel, artefact control for SMM control-protein annotation, biochemical, small-molecule microarray, Cy5-labelled CALM1, plus calcium (AID 1112).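 Also: score merges spot fluorescence with signal to noise from triplicate slides.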 The conditions noted are these: Cy5-CALM1 binding fluorescence, higher = more signal.
The nature of assay [6]: small-molecule microarray binders of probe aWnt5a, primary screen, biochemical, biotinylated probe, 635/667 nm fluorescence (AID 1113).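 Also: score merges 667 nm fluorescence intensity with signal-to-noise per printed feature.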 The note with it: higher = more signal.
Assay [7] in a line: small-molecule microarray binders of probe aShh, primary screen, biochemical, biotinylated probe, 635/667 nm fluorescence (AID 1114).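 Also: probe is biotin-labelled aShh protein from a stem cell growth factor screen; measures binding of labelled protein to compounds printed on the slide; score merges feature fluorescence at 667 nm with signal-to-noise.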 The conditions noted are these: higher = more signal.
The nature of assay [8]: small-molecule microarray binders of probe aNog, primary screen, biochemical, biotinylated probe, 635/667 nm fluorescence (AID 1115).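 Also: probe is biotinylated aNog protein used at 0.15 µg/mL for 1 h at 4 C; z-score combines 667 nm fluorescence of each spot with its signal to noise.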 The conditions noted are these: higher = more signal.
For assay [9], the target named is Torsin-1A-interacting protein 1 (Homo sapiens) (UniProt Q5JTV8). The experiment in a line: LAP1 binders from COS7 cell lysate, primary screen, small-molecule microarray, 635/667 nm fluorescence (AID 1116). The note with it: COS7-hLAP1 lysate binding, 635 nm fluorescence, higher = more signal.
Assay [10] concerns the target Alpha-bungarotoxin (Bungarus multicinctus) (UniProt P60615). The experiment in a line: alpha-bungarotoxin binders on microarray, profiling panel, artefact control for SMM control protein annotation, biochemical, small-molecule microarray, Alexa647 label, 635/667 nm fluorescence (AID 1117). The conditions noted are these: alpha-BTX-A647 binding fluorescence, higher = more signal.

Left-right determination factor 2 (Homo sapiens), sequence (O00292 whole entry, looked up): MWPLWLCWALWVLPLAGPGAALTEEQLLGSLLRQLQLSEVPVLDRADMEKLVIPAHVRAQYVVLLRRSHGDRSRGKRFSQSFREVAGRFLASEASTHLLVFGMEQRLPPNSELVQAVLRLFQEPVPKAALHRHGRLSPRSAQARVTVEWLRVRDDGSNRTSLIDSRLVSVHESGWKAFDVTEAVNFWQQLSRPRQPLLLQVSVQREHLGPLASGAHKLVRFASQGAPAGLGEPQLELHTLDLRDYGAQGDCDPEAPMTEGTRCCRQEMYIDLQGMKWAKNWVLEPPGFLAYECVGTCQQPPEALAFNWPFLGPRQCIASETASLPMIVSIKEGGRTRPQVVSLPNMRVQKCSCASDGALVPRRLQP
Torsin-1A-interacting protein 1 (Homo sapiens), sequence (Q5JTV8 whole entry, looked up): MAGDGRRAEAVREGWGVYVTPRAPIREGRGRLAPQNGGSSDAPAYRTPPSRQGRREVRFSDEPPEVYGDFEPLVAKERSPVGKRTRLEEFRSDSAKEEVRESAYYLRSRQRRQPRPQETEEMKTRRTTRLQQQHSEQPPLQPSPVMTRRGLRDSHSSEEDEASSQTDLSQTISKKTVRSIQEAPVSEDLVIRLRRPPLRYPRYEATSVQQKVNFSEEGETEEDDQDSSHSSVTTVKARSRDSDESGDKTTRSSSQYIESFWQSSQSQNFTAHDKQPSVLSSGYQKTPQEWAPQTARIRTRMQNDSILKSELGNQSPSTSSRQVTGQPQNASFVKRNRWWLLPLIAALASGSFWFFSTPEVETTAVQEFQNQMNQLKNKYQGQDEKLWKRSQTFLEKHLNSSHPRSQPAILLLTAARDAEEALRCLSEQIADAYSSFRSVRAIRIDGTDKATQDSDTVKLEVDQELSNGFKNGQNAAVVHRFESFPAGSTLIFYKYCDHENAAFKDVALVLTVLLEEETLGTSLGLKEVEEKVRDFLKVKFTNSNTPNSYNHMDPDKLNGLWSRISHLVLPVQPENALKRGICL
Alpha-bungarotoxin (Bungarus multicinctus), sequence (P60615 whole entry, looked up): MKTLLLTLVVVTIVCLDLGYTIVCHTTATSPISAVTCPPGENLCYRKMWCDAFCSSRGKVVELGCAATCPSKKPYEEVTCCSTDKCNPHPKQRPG

For the compound `COCCOC(=O)N1C(=O)[C@@]2(c3cc(C#CCCO)ccc31)[C@H](c1ccc(OCCO)cc1)N1[C@H](c3ccccc3)[C@H](c3ccccc3)OC(=O)[C@H]1[C@@H]2C(=O)N1CCCCCCC1`, the composite z-score in [1] came out at 0.371; in assay [3], 1.39; in assay [4], 1.99; in assay [5] it was 0.953; in assay [6], 0.779; in assay [7], 0.599. Also, the composite z-score in assay [8] stood at 0.952; in assay [9], 3.39; in assay [10], 2.3. The z-score in assay [2] was -0.882.

Turning to `CC(C)[Si](C#CCCc1ccccc1)(O[C@H](c1ccccc1)c1cn(Cc2ccccc2)nn1)C(C)C`, the composite z-score was 1.32 in assay [1]; 0.345 in assay [3]; 0.138 in [4]; -0.662 in [5]; -0.0239 in [6]; -0.338 in assay [7]. Moreover, the composite z-score was -0.0827 in assay [8], 0.427 in [9] and 0.544 in assay [10]. The compound also yielded a z-score in [2] of -1.53.

Regarding `COc1ccc([Si](C)(C)[C@H]2[C@H](CCO)O[C@@]3(C(=O)N(Cc4cccc(N(C=O)c5ccccc5)c4)c4ccccc43)[C@@H]2C)cc1`, the composite z-score in assay [1] was 1.39; in [3] it was 0.393; in assay [4], 0.909; in assay [5], -0.507; in assay [6], -0.0269; in [7], 0.0723. For the same compound, the composite z-score in assay [8] was 0.0199; in [9] it was 0.124; in assay [10], 0.751. In addition, in assay [2], the z-score is -4.84.

For `CC(C)N1C(=O)c2ccccc2[C@@H](C(=O)NCC(F)(F)F)[C@@H]1c1ccc(CO)cc1`, the composite z-score in assay [1] was 0.124; in assay [3] it was 0.0101; in assay [4] it was -0.257; in assay [5], -0.224; in [6], -0.0334; in [7], -0.0626. For the same compound, the composite z-score in [8] was 0.128; in assay [9], 0.287; in assay [10], -0.143. The same compound showed a z-score in assay [2] of 0.568.

On to `COc1ccc([Si](C)(C)[C@H]2[C@H](CC(=O)N3Cc4ccccc4C[C@H]3CO)O[C@@]3(C(=O)N(C)c4c(Br)cc(C)cc43)[C@@H]2C)cc1`, for which the composite z-score in assay [1] is 1.31; in assay [3] it was 0.205; in assay [4] it was 0.0634; in [5] it was -0.113; in assay [6], -0.102; in [7] it was -0.164. Besides, the values for the composite z-score in assay [8], in [9] and in assay [10] were -0.238, 0.656 and 0.803, respectively. This compound displayed a z-score in [2] of -5.13.

With `Cc1ccc(S[C@]2(C(=O)NCc3ccccc3)CC(=O)N(Cc3ccccc3C(F)(F)F)[C@@H]2c2ccc(CO)cc2)cc1`, the composite z-score is -0.0905 in assay [1]; -1.86 in [3]; -0.488 in [4]; 0.272 in [5]; -0.0778 in assay [6]; -0.221 in assay [7]. The composite z-score was 0.381 in [8], 0.328 in [9] and -0.191 in [10]. In addition, the z-score in [2] was -1.46.

As for `O=C1[C@H]2C=C(I)[C@H](C[C@@H]2OCCCCCCO)[C@@]12CO2`, the composite z-score in [1] was -1.14; in assay [3], 0.687; in assay [4], -1.08; in [5], -1; in assay [6], -0.152; in assay [7], -0.0362. Moreover, the composite z-score in [8] is -0.422; in [9] it was -0.144; in [10], 0.621. The compound further returned a z-score in assay [2] of -2.67.

`CC(C)N1C(=O)c2ccccc2[C@](C)(C(=O)NCC(F)(F)F)[C@@H]1c1ccc(CO)cc1`: the composite z-score is -0.39 in assay [1]; -1.41 in assay [3]; -0.625 in assay [4]; 0.179 in assay [5]; 0.0031 in [6]; -0.153 in assay [7]. Moreover, the composite z-score was 0.543 in [8], 0.716 in assay [9] and -0.573 in assay [10]. In addition, the z-score in assay [2] worked out at 0.164.

In the case of `[N-]=[N+]=NCc1ccccc1[C@@H]1OC(c2ccc(OCCCO)cc2)=N[C@]1(Cc1ccccc1N=[N+]=[N-])C(=O)NCC(O)CO` (stereo not given in full), the composite z-score was 1.18 in [1]; -0.262 in assay [3]; 2.58 in assay [4]; 1.23 in assay [5]; 0.61 in [6]; 0.0048 in assay [7]. The composite z-score worked out at 2.34 in assay [8], 2.74 in [9] and 0.895 in assay [10]. This compound also displayed a z-score in [2] of -1.41.

`CCCCC(O)C1C=CC2C(=O)N(c3ccccc3)C(=O)C2N1Nc1ccc(C#N)cc1` (stereo not given): the composite z-score in assay [1] was 1.02; in assay [3] it was 0.123; in assay [4] it was 1.06; in [5], 0.929; in assay [6], -0.0125; in assay [7], 0.337. Moreover, the composite z-score is 1.19 in [8], 0.385 in [9] and 1.01 in assay [10]. In assay [2], the z-score was -0.115.

Regarding `COc1ccc([Si](C)(C)[C@H]2[C@H](CCO)O[C@@]3(C(=O)N(Cc4cccc(N5C(=O)c6ccccc6Oc6ccccc65)c4)c4ccccc43)[C@@H]2C)cc1`, the composite z-score is 0.72 in [1]; -0.296 in [3]; 0.29 in assay [4]; 0.53 in assay [5]; -0.091 in [6]; -0.262 in assay [7]. Also, the values for the composite z-score in [8], in [9] and in [10] were -0.0816, 0.449 and 0.71, respectively. The same compound showed a z-score in assay [2] of -4.89.

Take `COC(=O)C(CC#Cc1ccc2c(c1)[C@]1(C(=O)N2)[C@H](C(=O)N2CCc3cc(OC)c(OC)cc3C2)[C@H]2C(=O)O[C@H](c3ccccc3)[C@H](c3ccccc3)N2[C@@H]1c1ccccc1OCCO)C(=O)OC`: the composite z-score in assay [1] is -0.099; in assay [3], 0.815; in assay [4], 1.02; in [5] it was -0.509; in assay [6], -0.0161; in assay [7], -0.0289. Moreover, the composite z-score was 0.682 in assay [8], 1.59 in assay [9] and 2.65 in [10]. The z-score in assay [2] is -2.09.

Regarding `COCCOC(=O)N1C(=O)[C@@]2(c3cc(C#CCCO)ccc31)[C@H](c1ccccc1OCCO)N1[C@H](c3ccccc3)[C@H](c3ccccc3)OC(=O)[C@H]1[C@@H]2C(N)=O`, the composite z-score is 1.41 in assay [1]; 0.416 in [3]; 1.25 in assay [4]; -0.0732 in [5]; 0.002 in assay [6]; 0.0204 in assay [7]. Besides, the values for the composite z-score in assay [8], in [9] and in assay [10] were -0.467, 0.606 and 1.23, respectively. The compound also showed a z-score in assay [2] of -1.64.

Values taken from PubChem BioAssay.
